Outcome data for 31 compounds are collected here from PubChem BioAssay AID623996 (NMMLSC, 2012).

Measured potencies and affinities stand elsewhere. Active and inactive are the calls of the source.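 How the source made its calls: active means fitted concentration giving half the maximal Nile Red retention below 100 µM; inactive means the rest.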

The target of this experiment is Multidrug resistance protein CDR1 (Candida albicans) (UniProt P43071). The experiment in a line: Candida albicans Cdr1 pump inhibition curves – singleplex, Cherry Pick2 set, dose response (AID 623996). To be noted: S. cerevisiae AD/CaCDR1, Nile Red efflux inhibition, flow cytometry; series mostly up to 100 µM. For orientation: A flow cytometer gives signals particle by particle.
Sequence of Multidrug resistance protein CDR1 (Candida albicans) (P43071 whole entry, looked up): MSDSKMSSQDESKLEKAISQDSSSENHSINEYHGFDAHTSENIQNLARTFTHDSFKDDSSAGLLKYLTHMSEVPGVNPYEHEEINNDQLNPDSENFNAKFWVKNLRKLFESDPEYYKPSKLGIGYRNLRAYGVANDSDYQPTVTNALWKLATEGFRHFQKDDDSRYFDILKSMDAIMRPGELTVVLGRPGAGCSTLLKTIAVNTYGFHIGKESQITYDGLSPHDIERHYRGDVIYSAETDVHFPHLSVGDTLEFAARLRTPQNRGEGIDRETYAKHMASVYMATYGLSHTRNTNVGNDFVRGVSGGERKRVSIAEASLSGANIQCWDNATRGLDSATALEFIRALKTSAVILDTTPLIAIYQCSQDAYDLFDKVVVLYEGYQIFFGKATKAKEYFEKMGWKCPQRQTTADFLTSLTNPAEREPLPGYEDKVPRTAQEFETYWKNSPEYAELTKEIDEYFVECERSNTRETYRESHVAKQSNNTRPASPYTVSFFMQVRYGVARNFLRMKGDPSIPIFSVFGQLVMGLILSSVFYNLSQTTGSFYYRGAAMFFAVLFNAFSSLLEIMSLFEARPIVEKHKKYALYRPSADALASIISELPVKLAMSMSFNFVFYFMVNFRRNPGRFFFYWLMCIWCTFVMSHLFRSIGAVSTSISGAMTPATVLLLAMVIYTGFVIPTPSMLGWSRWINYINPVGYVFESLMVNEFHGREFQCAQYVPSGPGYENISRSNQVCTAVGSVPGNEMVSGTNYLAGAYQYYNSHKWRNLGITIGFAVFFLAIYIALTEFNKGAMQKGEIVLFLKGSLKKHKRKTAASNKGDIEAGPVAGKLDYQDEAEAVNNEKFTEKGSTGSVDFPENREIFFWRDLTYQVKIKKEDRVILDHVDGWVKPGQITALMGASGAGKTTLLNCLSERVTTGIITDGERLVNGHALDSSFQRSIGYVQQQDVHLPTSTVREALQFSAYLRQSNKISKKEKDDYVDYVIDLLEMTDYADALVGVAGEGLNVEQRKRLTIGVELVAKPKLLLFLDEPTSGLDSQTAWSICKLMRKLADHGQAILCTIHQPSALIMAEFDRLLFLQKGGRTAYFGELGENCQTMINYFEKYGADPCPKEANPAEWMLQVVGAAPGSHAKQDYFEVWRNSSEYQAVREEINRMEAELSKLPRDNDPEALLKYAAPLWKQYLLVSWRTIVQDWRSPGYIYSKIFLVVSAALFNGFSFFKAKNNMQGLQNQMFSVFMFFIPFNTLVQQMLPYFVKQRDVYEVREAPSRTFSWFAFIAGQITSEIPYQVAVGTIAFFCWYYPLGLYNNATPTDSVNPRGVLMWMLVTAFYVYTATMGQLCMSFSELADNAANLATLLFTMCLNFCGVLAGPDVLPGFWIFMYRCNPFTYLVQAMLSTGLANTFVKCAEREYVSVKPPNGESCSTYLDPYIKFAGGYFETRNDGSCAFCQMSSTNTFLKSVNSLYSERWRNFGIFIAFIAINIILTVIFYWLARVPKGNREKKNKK

Turning to `COc1cc(OC)c2ccc(=O)oc2c1C(CCN1CCCC1)c1ccc(N(C)C)cc1` (stereo unspecified), the result was inactive.
Turning to `O=C(CSc1nnc(Cc2cccs2)n1Cc1ccco1)Nc1ccc(Br)cc1`, the compound was classed as inactive.
For `CC(C)C(=O)N1CCN(c2ccccc2NC(=O)c2ccc3c(c2)OCCO3)CC1`, the result was inactive.
In the case of `N#CC(C(=O)NCc1ccccc1)c1nc2ccccc2nc1N1CCCC1` (stereo unspecified), the outcome was inactive.
With `O=C(C1CCCN(c2ncnc3c2nc2n3CCCCC2)C1)N1CCN(c2cccc(Cl)c2)CC1` (stereo unspecified), the outcome was inactive.
With `CCCCN1Cc2cc(C(=O)c3cc(OC)ccc3O)cnc2NC1=O`, the result was inactive.
Regarding `NS(=O)(=O)c1ccc(N2N=C(c3ccccc3)CC2c2ccccc2)cc1` (stereo unspecified), the call was inactive.
For `O=C(c1ccc2c(c1)OCO2)N1CCC2(CC1)Oc1ccc(F)cc1C(=O)C21CC(c2ccc(Cl)cc2)=NO1` (stereo unspecified), the compound was called inactive.
For `CCCCCc1cc(=O)oc2c(C(CCN3CCCC(C)C3)c3ccc(N(C)C)cc3)c(OC)cc(OC)c12` (stereo unspecified), the compound was called inactive.
For `Cc1cccc(C2CC(c3ccccc3)=NN2c2ccc(S(N)(=O)=O)cc2)c1` (stereo unspecified), the compound was called inactive.
As to `CCN(CC)CCC(c1ccc(N(C)C)cc1)c1c(OC)cc(OC)c2ccc(=O)oc12` (stereo unspecified), the outcome was inactive.
Take `NS(=O)(=O)c1ccc(N2N=C(c3ccc(Br)cc3)CC2c2ccc(F)cc2)cc1` (stereo unspecified): the result was inactive.
For the compound `O=C(C1CCCN(c2ncnc3c2nc2n3CCCCC2)C1)N1CCN(c2ccccc2F)CC1` (stereo unspecified), the compound was called inactive.
As for `O=C(C1CCC(CNc2nc(=S)[nH]c3ccccc23)CC1)N1CCN(c2ccc(F)cc2)CC1` (stereo unspecified), the call was inactive.
In the case of `Cc1cc(C(=O)NC2CC(C)(C)Cc3c2cnn3-c2ccc(F)cc2)no1` (stereo unspecified), the call was inactive.
Take `Cc1ccc(C)c(N2CCN(C(=O)C3CCCN(c4ncnc5c4nc4n5CCCCC4)C3)CC2)c1` (stereo unspecified): the compound was called inactive.
Regarding `COc1ncccc1C(=O)NC1CCCc2c1cnn2-c1cc(C)cc(C)c1` (stereo unspecified), the call was inactive.
Take `C[C@H](CO)N1C[C@H](C)[C@@H](CN(C)S(=O)(=O)c2ccccc2)Oc2c(NC(=O)Nc3ccccc3)cccc2C1=O`: the compound was classed as inactive.
`O=C1C(Cc2ccccc2)Nc2ncnc(N3CCN(c4ccccc4)CC3)c2N1Cc1ccccc1` (stereo unspecified): the compound was classed as inactive.
Regarding `O=C(Nc1ccccc1)C1=C[C@@H](c2ccc(C(F)(F)F)cc2)C[C@@H](OCCCCO)O1`, the outcome was inactive.
As for `COc1ccc(N2CCN(C(=O)C3CCCN(c4ncnc5c4nc4n5CCCCC4)C3)CC2)cc1` (stereo unspecified), the entry is “inactive”; as for `O=C(c1ccoc1)N1CCC2(CC1)Oc1ccc(F)cc1C(=O)C21CC(c2ccc(Cl)cc2)=NO1` (stereo unspecified), “inactive”.
As for `CCO[C@@H]1OC(C(=O)Nc2ccccc2)=C[C@H](c2ccccc2)[C@H]1CCCO`, the entry is “inactive”; as for `COc1ccc(CNC(=O)C(C#N)c2nc3ccccc3nc2N2CCCC2)cc1` (stereo unspecified), “inactive”.
Take `COc1ccc2nc(NC(=O)c3cccs3)sc2c1`: the result was inactive.
For the compound `O=C(/C=C/c1cccs1)N1CCC2(CC1)Oc1ccc(F)cc1C(=O)C21CC(c2ccccc2)=NO1` (stereo unspecified), the compound was called inactive.
Consider `OCCN1CCN(CC/C=C2/c3ccccc3Sc3ccc(C(F)(F)F)cc32)CC1`, for which the result was inactive.
Regarding `Cc1ccc2c(c1)[C@H]1[C@H](CO2)[C@H](c2ccccc2)[C@]2(C)C(=O)Nc3cc(F)c(F)cc3C(=O)N12`, the compound was classed as inactive.
With `COc1ccc([C@H]2CC(=O)C=C(c3ccnc4ccc(Cl)cc34)C2)cc1`, the outcome was inactive.
In the case of `COc1ccc(C(=O)NC2CC(C)(C)Cc3c2cnn3-c2ccccc2)c(OC)c1` (stereo unspecified), the result was inactive.
On to `NC1=NC[C@H](Cc2ccccc2)N1CCCCC1CCCCC1`, for which the result was inactive.
